Compound activity from PubChem BioAssay.
Hits are enriched below; roughly 18% of the tested compounds scored in any of these assays.
DT40 TDP1 CPT: DT40-hTDP1 cell growth loss with CPT; chicken DT40 Tdp1-/-;hTDP1 cells + 20 nM CPT, ATP luminescence, 48 h; Potency, µM (titrated, usually from 46.2 µM), for the others: at the highest dose activity change, negative = growth inhibition, actives largely listed as inhibitors; 420,000 compounds, 12% hits; AID 686979; further: potency means the concentration at half of the fitted maximal effect; on the % scale 0 is the no-effect control and ±100 the full control effect; nearly all actives have a fitted effect of over 55% in size
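Chicken DT40 Tdp1-/- cells complemented with human TDP1, 400 cells/well, exposed to compounds plus 20 nM camptothecin for at least 48 h at 37 C; viability read as ATP content by CellTiter-Glo luminescence.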
TDP1 block: blocks human tyrosyl-DNA phosphodiesterase 1 | Q9NUW8 | recombinant TDP1, AlphaScreen DNA substrate cleavage | Potency, µM (top dose mostly 130 µM), without a hit: at the highest dose activity change, negative = inhibition, hits mostly inhibitors | 350,000 compounds, 0.28% hits | AID 485290; further: potency means the concentration at half of the fitted maximal effect; on the % scale 0 is the no-effect control and ±100 the full control effect; nearly all actives have a fitted effect of over 40% in size
Target sequence (Q9NUW8 whole entry, looked up): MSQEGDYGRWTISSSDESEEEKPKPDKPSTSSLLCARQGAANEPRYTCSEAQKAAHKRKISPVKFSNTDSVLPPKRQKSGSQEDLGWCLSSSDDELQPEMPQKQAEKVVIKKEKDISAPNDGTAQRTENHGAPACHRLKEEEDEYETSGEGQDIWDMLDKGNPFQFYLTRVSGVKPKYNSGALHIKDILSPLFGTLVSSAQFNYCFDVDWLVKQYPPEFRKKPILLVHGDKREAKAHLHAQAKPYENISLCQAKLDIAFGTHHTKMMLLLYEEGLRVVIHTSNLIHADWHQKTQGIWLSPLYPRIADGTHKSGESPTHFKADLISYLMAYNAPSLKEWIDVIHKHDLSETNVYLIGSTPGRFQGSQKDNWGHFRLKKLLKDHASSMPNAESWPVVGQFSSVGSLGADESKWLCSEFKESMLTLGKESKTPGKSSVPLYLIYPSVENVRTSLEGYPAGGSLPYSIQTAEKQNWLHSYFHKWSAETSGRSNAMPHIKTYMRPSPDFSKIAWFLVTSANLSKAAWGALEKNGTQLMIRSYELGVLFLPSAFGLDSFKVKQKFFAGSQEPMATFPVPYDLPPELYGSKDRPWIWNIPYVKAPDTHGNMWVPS
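Tdp1 1 nM final; 15 min RT w/ cpd; substrate 15 nM, 5 min; beads 10 ug/ml, 10 min; AlphaScreen read. Neg ctrl: no enzyme.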
TGFb SMAD3 inh: TGF-b pathway inhibition; HepG2 CAGA-GFP TGF-b/SMAD3 reporter, GFP fluorescence, 18 h; TGF-beta stimulated, 500 pg/mL final; Potency, µM (titrated, usually from 46.1 µM), for inactives: at the top dose activity, negative = inhibition, usual class: inhibitors; 410,000 compounds, 1.2% hits; further: potency means the concentration at half of the fitted maximal effect; on the % scale 0 is the no-effect control and ±100 the full control effect; nearly all actives have a fitted effect of over 65% in size
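Inhibition was scored as loss of TGF-beta-induced (500 pg/mL final, 18 hours, 37 degrees C) GFP in HEPG2 cells carrying a CAGA-GFP reporter, in DMEM with 1% FBS. Well GFP was summed per cell; Activity was normalised to unstimulated and stimulated DMSO wells, then concentration-response fitting.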
TDP1 cell noCPT: qHTS for Inhibitors of human tyrosyl-DNA phosphodiesterase 1 (TDP1): qHTS in cells in absence of CPT; DT40 Tdp1-/- hTDP1 cells, no CPT, ATP luminescence, 48 h; Potency, µM (titrated, usually from 46.2 µM), without a hit: at the top dose activity change, negative = growth inhibition, actives largely listed as inhibitors; 420,000 compounds, 15% hits; further: potency means the concentration at half of the fitted maximal effect; on the % scale 0 is the no-effect control and ±100 the full control effect; nearly all actives have a fitted effect of over 55% in size
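Stably hTDP1-transfected Tdp1-null chicken DT40 cells were treated with library compounds minus camptothecin and grown for at least 48 hr at 37 °C, after which cellular ATP was quantified by luminescence.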
HepG2 tox: kills HepG2 cells in TGF-b inhibitor counter-screen. HepG2 CAGA-GFP viability, ATP luminescence, 18 h. Potency, µM (doses to about 46.1 µM), for the others: at the highest dose activity change, negative = cytotoxicity, most hits filed as cytotoxic. 410,000 compounds, 0.76% hits. AID 588856; further: potency means the concentration at half of the fitted maximal effect
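CellTiter-Glo luminescence gave cytotoxicity after 18 hours at 37 degrees C. The cells were HepG2 CAGA-GFP in 1% FBS DMEM, stimulated with 500 pg/mL TGF-beta after compound addition. %Activity was normalised to no-cell wells (complete cell-killing) and DMSO (no toxicity), and curves were fitted and classified.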
IL-1B inflam inh: inflammasome signaling inhibition, IL-1 beta readout; THP-1 LPS/ATP IL-1B secretion, AlphaLISA, 16 h; hits give low values; activity change, % at 57.5 µM; 360,000 compounds, 4.7% hits; AID 743279; in the data active means activity change below about -50%; inconclusive means mostly about -30% to -49%; further: on the % scale 0 is the no-effect control and ±100 the full control effect
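Secreted IL-1B measured by AlphaLISA bead assay after 16 h compound exposure of THP-1 cells; compounds (final up to 57.5 uM) added 1 h before LPS (250 ng/mL) and ATP (1.25 mM) stimulation; lower signal means less secretion.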
Numbers without * were called inactive; ? = inconclusive; / = no result given. Unless noted, the call rests on the fitted dose curve; in most records, active means well fitted curve in the direction sought with a large enough effect; inconclusive means small, poorly fitted or top-dose-only effect, or another doubt; inactive means no such curve, though single readings can be large; an effect the other way counts as inactive or inconclusive.

SMILES | DT40 TDP1 CPT | TDP1 block | TGFb SMAD3 inh | TDP1 cell noCPT | HepG2 tox | IL-1B inflam inh
COC(=O)C1CCN(C(=O)[C@H](C)NC(=O)C2CC(=O)N(c3ccc(F)cc3)C2)CC1 (stereo not given in full) | 2.0% | 1.4% | 2.7% | 21.4% | 17.0% | -3.8
O=C(Cn1c(Cn2c(-c3cnccn3)nc3ccccc32)nc2ccccc21)c1ccc(OC(F)(F)F)cc1 | ? | / | / | ? | / | 54.1
O=C1c2ccccc2C(Nc2ccc(S(=O)(=O)N3CCCCC3)cc2)N1c1ccccn1 (stereo not given) | ? | 0.0% | -0.5% | 20.6µM* | -6.6% | ?
CC(C)[C@@H](CC(=O)N[C@@H]1CCNC[C@H]1C(=O)N[C@H](CC(=O)N[C@@H](CCC(=O)O)CC(=O)O)Cc1c[nH]c2ccccc12)NC(=O)C[C@H](CO)NC(=O)[C@@H]1CNCC[C@H]1N | / | -0.6% | / | / | / | /
O=C(NCc1ccco1)C12CN(Cc3ccccc3)CC1C(c1ccc([N+](=O)[O-])cc1)=NO2 (stereo not given) | 16.4µM* | 6.7% | 4.8% | ? | -1.5% | -29.0
O=C(Cc1cccc2ccccc12)Nc1nc2ccccc2[nH]1 | ? | 7.8% | -2.5% | -25.3% | -32.3% | 55.5
CC(=O)NC(c1ccccc1)c1nc(-c2cncnc2)cs1 (stereo not given) | 7.4% | / | 5.1% | -4.4% | 8.6% | -1.0
CCOC(=O)c1c(NC(=O)C(C)Sc2cccc[n+]2[O-])sc2c1CCN(Cc1ccccc1)C2 (stereo not given) | ? | 2.7% | 1.1% | 16.4µM* | -24.0% | -25.5
C=CCn1c(SCC(=O)O)nc2sc(CC)cc2c1=O | 4.8% | 6.0% | -1.0% | -28.3% | -2.2% | 6.1
COc1cc2c(cc1OC)CN(C(=O)C1CCN(S(=O)(=O)c3ccccc3F)CC1)CC2 | 17.2% | 0.6% | -4.2% | -18.3% | -0.2% | 11.8
Nc1nonc1-c1nc2ccccc2n1CC(=O)N1CCN(c2ccc(F)cc2)CC1 | ? | 9.1% | -5.5% | 12.6µM* | -27.2% | 0.0
Cc1cccc2sc(NC(=O)c3ccc(OCC4CCCO4)cc3)nc12 (stereo not given) | -92.3% | 5.4% | 11.3% | ? | -24.6% | 6.7
Cc1ccc(N2C(=O)c3ccccc3C2C(=O)c2ccc(C)c(C)c2O)cc1 (stereo not given) | ? | 7.6% | -3.2% | 18.4µM* | -2.6% | -22.3
COC(=O)c1cc(NS(=O)(=O)c2ccc3c(c2)OCCO3)ccc1Cl | / | 6.3% | ? | / | -16.2% | /
CSc1ccc(NS(=O)(=O)c2ccc(-n3cnnn3)cc2)cc1 | ? | 4.8% | -2.1% | 20.6µM* | -1.9% | -6.1
CCOc1ccc(CNC(=O)Cn2nc(C)c3nn(-c4ccc(Cl)cc4)c(C)c3c2=O)cc1OC | ? | 2.7% | -5.8% | 18.4µM* | -3.6% | /
CCN(CC)S(=O)(=O)c1cccc(C(=O)OCC(=O)C23CC4CC(CC(C4)C2)C3)c1 | ? | 7.0% | 3.1% | 23.1µM* | -0.4% | -6.3
Oc1ccc2ccccc2c1/C=N/Nc1nnc(-c2ncc[nH]2)c2ccccc12 | 5.17µM* | 12.7% | ? | 5.17µM* | -23.7% | 69.0
Cc1nn(CC(=O)Nc2ccccc2F)c(=O)c2c(C)n(-c3ccc(Cl)cc3)nc12 | 23.1µM* | 2.7% | 0.0% | ? | -17.8% | /
O=C(O)CC(O)CC(O)/C=C/c1c(C2CC2)nc2ccccc2c1-c1ccc(F)cc1 (stereo not given) | / | 2.1% | / | / | / | /
CC(C)(C)c1ccc(C(=O)Nc2ccc(CN3CCS(=O)(=O)CC3)cc2)cc1 | 16.4µM* | -5.7% | 7.3% | 20.6µM* | -26.0% | -60.4*
O=C1CN(c2nc(-c3cccs3)nc3sc4c(c23)CCCC4)CCN1 | ? | 5.5% | -26.7% | ? | -19.0% | -93.6*
CN1C(N)=NC(=O)/C1=C\c1ccc(Br)cc1 | -1.5% | / | -3.3% | -21.2% | -10.9% | ?
CCOc1ccccc1Nc1nnc(SCC(=O)N(C)C2CCS(=O)(=O)C2)s1 (stereo not given) | -21.3% | 0.4% | -1.4% | ? | -2.9% | -60.8*
c1csc(CNc2nc(Oc3ccncc3)c3sccc3n2)c1 | -25.8% | / | -7.1% | -14.3% | -12.6% | ?
